Where “and” joins values, the source holds several entries; their conditions need not be identical. Equal values may be shown once. Unmarked numbers belong to inactive results. Inconclusive results are not listed. Calls of active or inactive are those of the source. Unless noted, the call rests on the fitted dose curve; in most records, active means well fitted inhibition curve with a large enough effect; inconclusive means small, poorly fitted or top-dose-only effect; inactive means flat fitted curve, though single readings scatter. Where a SMILES comes first, the peptide text is derived from it. Bridges are numbered along the chain shown (N, C = ends). [ ]: non-standard residue; d: D form. Orn = NCCC[C@H](N)C(=O)O; Mpa = O=C(O)CCS
Columns and labels:
[1] = Drug repurposing screens with cells derived from glioblastoma tumor samples (AID 1345199); conditions: GBM patient neurospheres viability, ATP luminescence, 48 h; further: nearly all actives have a fitted effect of over 40% in size; further: potency means the concentration at half of the fitted maximal effect; on activity, negative = cell killing: on the % scale 0 is the no-effect control and ±100 the full control effect
Summary of the method: (§1)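 Four patient lines of CD133+ GBM neurospheres were screened at several concentrations; hits were retested in those lines plus three slower-growing GBM lines, using 48-hour treatment and ATP-based viability.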

[2] = test system: astro; assay: as above; conditions: viability, ATP luminescence, 48 h; series mostly up to 45.9 µM
Summary of the method: as §1

[3] = molecular target: Nuclear receptor subfamily 1 group I member 2 (Rattus norvegicus) (UniProt Q9R1A7); assay: qHTS assay for small molecule activators of the rat pregnane X receptor (rPXR) signaling pathway (AID 651751; call rule not given here; further: 0% is about no effect); conditions: rPXR reporter cells, luciferase (One-Glo), 24 h
Nuclear receptor subfamily 1 group I member 2 (Rattus norvegicus), sequence (Q9R1A7 whole entry, looked up): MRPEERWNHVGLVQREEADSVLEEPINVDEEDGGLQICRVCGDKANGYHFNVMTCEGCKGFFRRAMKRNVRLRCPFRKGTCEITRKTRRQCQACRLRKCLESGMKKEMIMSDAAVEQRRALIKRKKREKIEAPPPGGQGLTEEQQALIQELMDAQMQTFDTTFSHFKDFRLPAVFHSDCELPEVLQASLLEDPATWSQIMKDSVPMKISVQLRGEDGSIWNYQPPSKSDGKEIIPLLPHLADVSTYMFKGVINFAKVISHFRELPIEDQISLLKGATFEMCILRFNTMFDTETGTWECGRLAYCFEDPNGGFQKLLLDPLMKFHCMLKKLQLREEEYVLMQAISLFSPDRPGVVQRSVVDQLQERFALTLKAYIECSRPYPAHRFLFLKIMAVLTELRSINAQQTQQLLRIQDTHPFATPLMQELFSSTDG

[4] = qHTS assay for small molecule activators of the human pregnane X receptor (PXR) signaling pathway (AID 720659; call rule not given here; further: 0% is about no effect); conditions: DPX-2 HepG2 CYP3A4-luciferase, 24 h; series mostly up to 92.3 µM
[5] = at 45.9 µM (top of the series), tumour line B
[6] = at 45.9 µM (top of the series), tumour line D
[7] = at 46.1 µM (top of the series), tumour line C
[8] = at 46 µM (top of the series), tumour line A

SMILES	activity, negative = cell killing [1, 5]	activity, negative = cell killing [1, 6]	activity, negative = cell killing [1, 7]	Potency [2]	activity, negative = cell killing [1, 8] [%]	Potency ([1]; tumour line A)	max response [3]	outcome [4]
CCOC(=O)[C@H](CCc1ccccc1)N[C@H]1CCCN2CCC[C@@H](C(=O)O)N2C1=O	-17.5%	-14.2%	4.99%	inactive	–	–	–	–
C/C=C(/CC[C@@H](C)[C@H]1CC[C@H]2C3=CC[C@H]4[C@H](C)[C@@H](O)CC[C@]4(C)[C@H]3CC[C@]12C)C(C)C	-6.71%	-7.38%	9.21%	inactive	–	–	–	–
CCCCCCCCCCCCCCCCCC(=O)[O][Al]	-8.38%	-6.36%	-6.43%	inactive	-12.4	–	–	–
C=CS(=O)(=O)O	-2.55%	-4.12%	-10.9%	inactive	–	–	–	–
CCN(CC)c1ccc(N=Nc2ccc(S(=O)(=O)N(C)C)cc2)c(S(=O)(=O)NCC[n+]2ccccc2)c1	-13%	-3.67%	-10.2%	inactive	–	35.5 µM (active)	–	–
O=P(O)(O)C(O)(Cc1cnc2ccccn12)P(=O)(O)O	-3.54%	2.92%	2.63%	inactive	-12.2	–	–	–
Cc1cccc(C)c1N(CCCc1cccnc1)C(=O)C(C)N (configuration not stated)	-3.85%	-15.3%	–	inactive	–	11.2 µM (active)	–	–
CCOc1ccc(C[C@H]2NC(=O)CCSSC[C@@H](C(=O)N3CCC[C@H]3C(=O)N[C@@H](CCCN)C(=O)NCC(N)=O)NC(=O)[C@H](CC(N)=O)NC(=O)[C@H]([C@@H](C)O)NC(=O)[C@H]([C@@H](C)CC)NC2=O)cc1 ([Mpa][dY](Et)ITNCP[Orn]G-NH2; disulfide 1-6)	-9.93%	-4.59%	3.43%	inactive	–	–	–	–
COc1ccc(CCNCC(O)COc2cccc(C)c2)cc1OC (configuration not stated)	-28.4%	–	-25.3%	inactive	–	11.2 µM (active)	–	–
O=P(O)(O)C(Sc1ccc(Cl)cc1)P(=O)(O)O	3.66%	-1.38%	-7.59%	inactive	-1.1	–	–	–
CN(C)Cc1ccccc1	-9.24%	4.8%	-2.01%	inactive	-29.4	–	2.69%	inactive
CN(C(=O)CO)c1c(I)c(C(=O)NCC(O)CO)c(I)c(C(=O)NCC(O)CO)c1I (configuration not stated)	-7.14%	-10.4%	-4.09%	inactive	–	–	–	–
CSCC[C@H](NC(=O)[C@H](Cc1ccc(OS(=O)(=O)O)cc1)NC(=O)[C@@H](N)CC(=O)O)C(=O)NCC(=O)N[C@@H](Cc1c[nH]c2ccccc12)C(=O)N[C@@H](CCSC)C(=O)N[C@@H](CC(=O)O)C(=O)N[C@@H](Cc1ccccc1)C(N)=O	-12.8% and -14.6%	-10.7% and -3.46%	9.45% and -3.35%	inactive	-8.64	–	–	–
CCCCOC(=O)C(=O)Nc1cccc(-c2nn[nH]n2)c1	-12.5%	2.48%	-2.11%	inactive	–	–	–	–
O=C(O)CC(O)(CC(=O)O)C(=O)O	-4.79%	-16.4%	8.12%	inactive	-28.2	–	-3.16% and 0.294% and 0.384%	inactive
NCCCC[C@H](NC(=O)[C@@H]1CCCN1C(=O)[C@@H]1CSSC[C@H](N)C(=O)N[C@@H](Cc2ccc(O)cc2)C(=O)N[C@@H](Cc2ccccc2)C(=O)N[C@@H](CCC(N)=O)C(=O)N[C@@H](CC(N)=O)C(=O)N1)C(=O)NCC(N)=O	-6.49% and -12.6%	-7.59% and -12.4%	13.1%	inactive	-33.8	–	–	–
CCCCCCCCCCCCCCCC(=O)OC/C=C(C)/C=C/C=C(C)/C=C/C1=C(C)CCCC1(C)C	-7.71%	9.03%	0.655%	inactive	–	20 µM (active)	–	–
CCOC(=O)COc1ccc2c(C)c(CCN(CC)CC)c(=O)oc2c1	4.06%	5.03%	-14.9%	inactive	–	12.6 µM (active)	–	–
CCCC(=O)O[C@]1(C(=O)COC(=O)CC)[C@@H](C)C[C@H]2[C@@H]3CCC4=CC(=O)C=C[C@]4(C)[C@@]3(F)[C@@H](O)C[C@@]21C	-13%	-14.2%	9.54%	inactive	–	12.6 µM (active)	–	–
CCCCCC(O)/C=C/C=O (configuration not stated)	5.27%	-8.74%	8.89%	inactive	-27.6	–	–	–
CCCCCCCCCC(=O)O	-8.75%	-10.5%	-4.57%	inactive	-20.2	–	-3.39% and -5.8%	inactive
c1cnc2cc3c(cc2n1)[C@@H]1CNC[C@H]3C1	5.48%	-17.8%	-0.703%	inactive	–	–	–	–
C=Cc1ccccc1	-11.1%	3.17%	3.42%	–	-1.65	–	2.91% and 3.44%	inactive
CCCCC(=O)O	-3.62% and -8.26%	6.9% and -1.28%	-7.54% and 1.54%	inactive	-15.7	–	–	–
CNC[C@@H]1CC[C@@H](N)[C@@H](O[C@H]2[C@H](O)[C@@H](O[C@H]3OC[C@](C)(O)[C@H](NC)[C@H]3O)[C@H](N)C[C@@H]2N)O1	-14.4%	-20.8%	16.1%	inactive	–	–	–	–
CC(=O)S[C@@H]1CC2=CC(=O)CC[C@]2(C)[C@H]2CC[C@@]3(C)[C@@H](CC[C@@]34CCC(=O)O4)[C@H]12	-27.2%	-26.7%	-22.4%	inactive	–	10 µM (active)	–	–

— PubChem BioAssay (NCATS)
